Assay results from paper PMC7862700, “An all-to-all approach to the identification of sequence-specific readers for epigenetic DNA modifications on cytosine”.

Experiments:
Assay in all cases: DAPPL (digital affinity profiling via proximity ligation, sequencing); 10 mM Tris-HCl pH 7.5, 50 mM NaCl, 1 mM DTT, 4% glycerol, room temperature, 30 min; GST-TFs on glutathione beads, 16-mer random dsDNA library, 0.1% formaldehyde crosslink after washing; high values mean tight binding
FEV = target: T1, FEV (Homo sapiens, UniProt Q99581 1-238); conditions: protein: recombinant; tags: N-terminal GST; dsDNA, one strand shown
T1 sequence: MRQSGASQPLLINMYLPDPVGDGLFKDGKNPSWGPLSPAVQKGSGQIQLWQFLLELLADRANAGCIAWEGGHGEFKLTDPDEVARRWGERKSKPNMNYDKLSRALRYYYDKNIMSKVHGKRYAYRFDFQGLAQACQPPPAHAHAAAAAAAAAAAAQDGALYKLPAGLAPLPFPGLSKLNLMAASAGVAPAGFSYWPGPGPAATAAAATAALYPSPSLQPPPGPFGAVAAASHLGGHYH
Procedure, shortened: (§1)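 Beads coated with glutathione captured GST-fused human transcription factors that had been expressed in yeast, and the factors were then given DNA barcodes and pooled with a tag-only sample. The pools were incubated with 200 nmole of a random double-stranded 16-mer DNA library in Tris/NaCl/DTT/glycerol buffer for 30 min at room temperature, washed, crosslinked with 0.1% formaldehyde and proximity-ligated with BsaI/T4 ligase at 37 °C for 1 h. PCR amplification and Illumina NextSeq500 sequencing came last. Binding signal is each hexamer's read frequency for a factor divided by its frequency for the tag-only sample.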

ETV5 = ETV5 (Homo sapiens, UniProt P41161 1-510); conditions: protein: recombinant; tags: N-terminal GST; dsDNA, one strand shown
Procedure, shortened: as §1

HSF1 = HSF1 (Homo sapiens, UniProt Q00613 1-529); conditions: protein: recombinant; tags: N-terminal GST; chain copies: 3; dsDNA, one strand shown
Procedure, shortened: as §1

SPIC = target: T2, SPIC (Homo sapiens, UniProt Q8N5J4 1-248); conditions: protein: recombinant; tags: N-terminal GST; dsDNA, one strand shown
T2 sequence: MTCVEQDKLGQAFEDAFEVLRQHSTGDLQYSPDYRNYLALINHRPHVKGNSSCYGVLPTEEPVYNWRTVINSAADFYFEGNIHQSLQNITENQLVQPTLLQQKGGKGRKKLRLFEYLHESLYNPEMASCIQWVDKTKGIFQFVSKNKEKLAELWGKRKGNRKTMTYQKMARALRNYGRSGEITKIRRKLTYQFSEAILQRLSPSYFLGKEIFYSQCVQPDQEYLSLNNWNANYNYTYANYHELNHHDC
Procedure, shortened: as §1

ELF4 = ELF4 (Homo sapiens, UniProt Q99607 1-663); conditions: protein: recombinant; tags: N-terminal GST; dsDNA, one strand shown
Procedure, shortened: as §1

ELK4 = target: T3, ELK4 (Homo sapiens, UniProt P28324-2 1-405); conditions: protein: recombinant; tags: N-terminal GST; dsDNA, one strand shown
T3 sequence: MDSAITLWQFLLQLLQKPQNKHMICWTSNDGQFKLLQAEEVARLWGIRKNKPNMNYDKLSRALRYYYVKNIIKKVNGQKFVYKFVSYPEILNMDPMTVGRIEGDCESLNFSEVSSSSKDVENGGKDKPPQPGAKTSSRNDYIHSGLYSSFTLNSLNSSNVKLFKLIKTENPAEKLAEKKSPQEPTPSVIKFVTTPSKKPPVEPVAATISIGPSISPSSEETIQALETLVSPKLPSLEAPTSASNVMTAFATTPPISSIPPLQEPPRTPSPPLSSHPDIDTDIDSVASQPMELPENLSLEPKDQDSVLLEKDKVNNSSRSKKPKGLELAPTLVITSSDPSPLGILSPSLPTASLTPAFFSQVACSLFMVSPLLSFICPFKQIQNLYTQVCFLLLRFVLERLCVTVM
Procedure, shortened: as §1

ETV2 = target: T4, ETV2 (Homo sapiens, UniProt O00321 1-342); conditions: protein: recombinant; tags: N-terminal GST; dsDNA, one strand shown
T4 sequence: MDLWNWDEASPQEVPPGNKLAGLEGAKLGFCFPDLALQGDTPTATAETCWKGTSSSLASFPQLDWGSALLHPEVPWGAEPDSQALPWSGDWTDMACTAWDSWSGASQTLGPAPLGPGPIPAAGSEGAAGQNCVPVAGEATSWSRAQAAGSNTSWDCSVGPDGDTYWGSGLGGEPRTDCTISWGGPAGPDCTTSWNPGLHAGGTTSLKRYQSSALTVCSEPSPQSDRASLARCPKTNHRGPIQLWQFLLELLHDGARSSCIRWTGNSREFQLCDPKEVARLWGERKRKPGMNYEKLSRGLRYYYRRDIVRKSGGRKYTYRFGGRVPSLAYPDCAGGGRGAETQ
Procedure, shortened: as §1

ELF3 = target: T5, ELF3 (Homo sapiens, UniProt P78545 1-371); conditions: protein: recombinant; tags: N-terminal GST; dsDNA, one strand shown
T5 sequence: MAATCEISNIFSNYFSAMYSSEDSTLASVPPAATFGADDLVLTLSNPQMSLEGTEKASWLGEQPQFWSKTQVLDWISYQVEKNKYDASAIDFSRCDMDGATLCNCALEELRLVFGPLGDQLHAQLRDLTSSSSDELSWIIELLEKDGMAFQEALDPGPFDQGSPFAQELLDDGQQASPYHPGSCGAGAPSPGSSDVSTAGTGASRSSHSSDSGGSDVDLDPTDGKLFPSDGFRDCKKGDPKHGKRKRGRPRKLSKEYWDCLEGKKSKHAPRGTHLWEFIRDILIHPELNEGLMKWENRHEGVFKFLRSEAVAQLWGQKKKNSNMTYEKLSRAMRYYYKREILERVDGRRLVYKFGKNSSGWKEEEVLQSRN
Procedure, shortened: as §1

CRX = CRX (Homo sapiens, UniProt O43186 1-299); conditions: protein: recombinant; tags: N-terminal GST; dsDNA, one strand shown
Procedure, shortened: as §1

ETV1 = ETV1 (Homo sapiens, UniProt P50549 1-477); conditions: protein: recombinant; tags: N-terminal GST; dsDNA, one strand shown
Procedure, shortened: as §1

ERF = target: T6, ERF (Homo sapiens, UniProt P50548 1-548); conditions: protein: recombinant; tags: N-terminal GST; dsDNA, one strand shown
T6 sequence: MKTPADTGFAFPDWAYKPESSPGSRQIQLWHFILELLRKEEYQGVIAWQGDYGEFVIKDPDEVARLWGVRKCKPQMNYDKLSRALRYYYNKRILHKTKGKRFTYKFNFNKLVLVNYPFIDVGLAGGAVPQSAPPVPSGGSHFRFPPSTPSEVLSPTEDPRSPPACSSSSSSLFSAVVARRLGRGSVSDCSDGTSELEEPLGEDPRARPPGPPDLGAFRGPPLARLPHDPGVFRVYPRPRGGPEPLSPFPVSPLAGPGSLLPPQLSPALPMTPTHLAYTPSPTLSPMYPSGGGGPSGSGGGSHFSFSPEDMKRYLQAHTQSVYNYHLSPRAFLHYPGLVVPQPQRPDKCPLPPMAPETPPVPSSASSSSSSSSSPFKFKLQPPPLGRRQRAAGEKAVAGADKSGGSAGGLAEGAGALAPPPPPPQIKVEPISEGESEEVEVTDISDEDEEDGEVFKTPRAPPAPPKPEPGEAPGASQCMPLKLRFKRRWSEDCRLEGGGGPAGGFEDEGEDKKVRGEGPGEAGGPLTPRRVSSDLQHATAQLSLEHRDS
Procedure, shortened: as §1

ETV3L = target: T7, ETV3L (Homo sapiens, UniProt Q6ZN32 1-361); conditions: protein: recombinant; tags: N-terminal GST; dsDNA, one strand shown
T7 sequence: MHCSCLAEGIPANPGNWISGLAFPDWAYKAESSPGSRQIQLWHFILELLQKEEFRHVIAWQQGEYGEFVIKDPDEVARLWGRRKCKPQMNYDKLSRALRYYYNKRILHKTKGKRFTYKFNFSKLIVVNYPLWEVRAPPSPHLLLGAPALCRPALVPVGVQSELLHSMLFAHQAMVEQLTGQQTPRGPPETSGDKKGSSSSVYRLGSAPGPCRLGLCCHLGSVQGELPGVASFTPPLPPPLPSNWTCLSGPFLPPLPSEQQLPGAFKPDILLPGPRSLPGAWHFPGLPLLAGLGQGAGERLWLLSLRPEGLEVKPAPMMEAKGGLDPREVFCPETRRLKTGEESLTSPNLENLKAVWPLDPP
Procedure, shortened: as §1

ETS2 = target: T8, ETS2 (Homo sapiens, UniProt P15036 1-469); conditions: protein: recombinant; tags: N-terminal GST; dsDNA, one strand shown
T8 sequence: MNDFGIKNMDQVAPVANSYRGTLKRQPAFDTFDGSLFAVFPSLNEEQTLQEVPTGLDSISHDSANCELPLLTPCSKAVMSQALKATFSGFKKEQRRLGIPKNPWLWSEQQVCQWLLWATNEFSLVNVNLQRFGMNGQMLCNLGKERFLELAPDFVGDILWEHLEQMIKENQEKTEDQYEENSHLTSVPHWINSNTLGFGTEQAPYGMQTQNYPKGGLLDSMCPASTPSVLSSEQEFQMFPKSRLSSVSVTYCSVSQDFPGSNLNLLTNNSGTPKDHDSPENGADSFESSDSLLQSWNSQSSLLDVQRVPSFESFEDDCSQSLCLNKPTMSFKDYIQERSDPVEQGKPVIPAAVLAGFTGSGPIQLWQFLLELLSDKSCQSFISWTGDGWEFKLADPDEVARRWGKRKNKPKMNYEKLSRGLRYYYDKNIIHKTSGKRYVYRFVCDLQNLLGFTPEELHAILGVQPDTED
Procedure, shortened: as §1

SPDEF = target: T9, SPDEF (Homo sapiens, UniProt O95238 1-335); conditions: protein: recombinant; tags: N-terminal GST; dsDNA, one strand shown
T9 sequence: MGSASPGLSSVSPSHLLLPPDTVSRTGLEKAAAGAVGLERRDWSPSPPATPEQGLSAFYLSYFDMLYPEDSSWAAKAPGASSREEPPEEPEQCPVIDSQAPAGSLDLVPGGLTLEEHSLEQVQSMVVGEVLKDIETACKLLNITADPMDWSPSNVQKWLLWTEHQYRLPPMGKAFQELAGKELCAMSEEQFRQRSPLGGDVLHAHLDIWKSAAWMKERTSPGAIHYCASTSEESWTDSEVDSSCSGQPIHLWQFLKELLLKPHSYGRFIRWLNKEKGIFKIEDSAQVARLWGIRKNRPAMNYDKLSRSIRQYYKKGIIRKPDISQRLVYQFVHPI
Procedure, shortened: as §1

ETV7 = target: T10, ETV7 (Homo sapiens, UniProt Q9Y603 1-341); conditions: protein: recombinant; tags: N-terminal GST; dsDNA, one strand shown
T10 sequence: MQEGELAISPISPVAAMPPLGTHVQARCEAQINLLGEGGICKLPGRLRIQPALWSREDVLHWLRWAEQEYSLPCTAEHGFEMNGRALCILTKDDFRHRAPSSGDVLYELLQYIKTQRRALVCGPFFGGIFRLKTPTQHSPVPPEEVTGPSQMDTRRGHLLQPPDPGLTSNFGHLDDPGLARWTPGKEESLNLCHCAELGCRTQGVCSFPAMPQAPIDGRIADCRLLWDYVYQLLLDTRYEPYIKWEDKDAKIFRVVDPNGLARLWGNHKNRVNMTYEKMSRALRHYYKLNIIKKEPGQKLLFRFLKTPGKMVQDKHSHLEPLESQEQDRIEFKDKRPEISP
Procedure, shortened: as §1

ELF5 = target: T11, ELF5 (Homo sapiens, UniProt Q9UKW6-2 1-255); conditions: protein: recombinant; tags: N-terminal GST; dsDNA, one strand shown
T11 sequence: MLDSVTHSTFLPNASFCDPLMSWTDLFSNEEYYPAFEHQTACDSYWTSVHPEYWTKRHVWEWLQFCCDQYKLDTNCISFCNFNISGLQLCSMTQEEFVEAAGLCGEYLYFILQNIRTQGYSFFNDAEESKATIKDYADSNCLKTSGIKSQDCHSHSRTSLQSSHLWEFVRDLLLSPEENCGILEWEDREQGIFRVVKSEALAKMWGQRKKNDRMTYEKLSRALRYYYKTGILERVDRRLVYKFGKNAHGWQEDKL
Procedure, shortened: as §1

ETV3 = target: T12, ETV3 (Homo sapiens, UniProt P41162-2 1-143); conditions: protein: recombinant; tags: N-terminal GST; dsDNA, one strand shown
T12 sequence: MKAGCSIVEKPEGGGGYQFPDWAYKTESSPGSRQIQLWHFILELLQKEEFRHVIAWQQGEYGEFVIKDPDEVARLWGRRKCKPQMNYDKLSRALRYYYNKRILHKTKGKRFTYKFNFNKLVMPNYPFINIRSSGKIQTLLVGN
Procedure, shortened: as §1

ETV6 = ETV6 (Homo sapiens, UniProt P41212 1-452); conditions: protein: recombinant; tags: N-terminal GST; dsDNA, one strand shown
Procedure, shortened: as §1

Sequence of ETV6 (P41212 whole entry): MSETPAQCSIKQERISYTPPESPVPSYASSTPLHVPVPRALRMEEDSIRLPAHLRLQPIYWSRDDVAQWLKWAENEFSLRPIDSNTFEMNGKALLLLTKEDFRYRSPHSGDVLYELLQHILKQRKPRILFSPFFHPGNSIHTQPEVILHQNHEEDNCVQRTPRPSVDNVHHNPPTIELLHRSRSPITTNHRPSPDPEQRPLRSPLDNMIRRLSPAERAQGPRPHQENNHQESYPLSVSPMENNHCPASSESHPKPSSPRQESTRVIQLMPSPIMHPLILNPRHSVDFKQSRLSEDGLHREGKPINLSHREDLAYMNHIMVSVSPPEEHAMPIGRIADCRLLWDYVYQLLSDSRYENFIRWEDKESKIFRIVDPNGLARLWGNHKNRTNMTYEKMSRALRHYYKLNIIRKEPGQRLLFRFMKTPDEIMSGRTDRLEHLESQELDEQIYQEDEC
Sequence of ETV5 (P41161 whole entry): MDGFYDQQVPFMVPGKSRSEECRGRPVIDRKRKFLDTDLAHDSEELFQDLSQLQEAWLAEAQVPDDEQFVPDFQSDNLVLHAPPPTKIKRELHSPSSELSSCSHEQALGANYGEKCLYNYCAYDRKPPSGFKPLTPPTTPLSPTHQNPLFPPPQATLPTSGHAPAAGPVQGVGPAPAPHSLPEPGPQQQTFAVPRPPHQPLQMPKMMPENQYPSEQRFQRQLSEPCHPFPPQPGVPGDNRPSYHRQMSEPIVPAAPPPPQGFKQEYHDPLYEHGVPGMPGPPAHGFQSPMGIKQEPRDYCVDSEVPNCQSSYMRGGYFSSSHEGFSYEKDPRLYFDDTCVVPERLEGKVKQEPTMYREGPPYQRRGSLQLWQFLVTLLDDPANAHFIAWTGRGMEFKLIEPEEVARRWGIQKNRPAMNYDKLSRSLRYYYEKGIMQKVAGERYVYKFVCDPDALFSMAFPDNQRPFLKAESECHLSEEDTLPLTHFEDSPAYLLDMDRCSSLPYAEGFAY
Sequence of CRX (O43186 whole entry): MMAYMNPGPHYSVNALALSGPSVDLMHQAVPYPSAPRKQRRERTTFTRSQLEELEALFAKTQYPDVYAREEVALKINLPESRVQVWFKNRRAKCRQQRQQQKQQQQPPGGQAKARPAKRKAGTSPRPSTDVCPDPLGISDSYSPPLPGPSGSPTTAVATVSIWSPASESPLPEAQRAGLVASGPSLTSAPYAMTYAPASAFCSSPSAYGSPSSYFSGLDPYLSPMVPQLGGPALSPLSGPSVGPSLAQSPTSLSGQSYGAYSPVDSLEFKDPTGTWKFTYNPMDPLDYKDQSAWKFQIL
Sequence of HSF1 (Q00613 whole entry): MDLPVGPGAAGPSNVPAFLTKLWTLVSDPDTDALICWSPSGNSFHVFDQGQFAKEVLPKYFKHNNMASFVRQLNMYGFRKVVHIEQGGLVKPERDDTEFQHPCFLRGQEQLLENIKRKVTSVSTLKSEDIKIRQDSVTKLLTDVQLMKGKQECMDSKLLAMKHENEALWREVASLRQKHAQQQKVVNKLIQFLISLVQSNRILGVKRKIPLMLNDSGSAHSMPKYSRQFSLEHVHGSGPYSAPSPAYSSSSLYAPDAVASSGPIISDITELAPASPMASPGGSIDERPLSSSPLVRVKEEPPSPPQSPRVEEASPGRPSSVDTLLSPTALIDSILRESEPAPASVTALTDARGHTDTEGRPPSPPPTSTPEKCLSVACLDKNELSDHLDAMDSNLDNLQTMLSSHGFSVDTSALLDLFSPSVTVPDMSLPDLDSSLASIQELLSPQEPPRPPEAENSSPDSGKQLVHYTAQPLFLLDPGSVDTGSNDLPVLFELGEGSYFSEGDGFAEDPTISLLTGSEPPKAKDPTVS
Sequence of ELF4 (Q99607 whole entry): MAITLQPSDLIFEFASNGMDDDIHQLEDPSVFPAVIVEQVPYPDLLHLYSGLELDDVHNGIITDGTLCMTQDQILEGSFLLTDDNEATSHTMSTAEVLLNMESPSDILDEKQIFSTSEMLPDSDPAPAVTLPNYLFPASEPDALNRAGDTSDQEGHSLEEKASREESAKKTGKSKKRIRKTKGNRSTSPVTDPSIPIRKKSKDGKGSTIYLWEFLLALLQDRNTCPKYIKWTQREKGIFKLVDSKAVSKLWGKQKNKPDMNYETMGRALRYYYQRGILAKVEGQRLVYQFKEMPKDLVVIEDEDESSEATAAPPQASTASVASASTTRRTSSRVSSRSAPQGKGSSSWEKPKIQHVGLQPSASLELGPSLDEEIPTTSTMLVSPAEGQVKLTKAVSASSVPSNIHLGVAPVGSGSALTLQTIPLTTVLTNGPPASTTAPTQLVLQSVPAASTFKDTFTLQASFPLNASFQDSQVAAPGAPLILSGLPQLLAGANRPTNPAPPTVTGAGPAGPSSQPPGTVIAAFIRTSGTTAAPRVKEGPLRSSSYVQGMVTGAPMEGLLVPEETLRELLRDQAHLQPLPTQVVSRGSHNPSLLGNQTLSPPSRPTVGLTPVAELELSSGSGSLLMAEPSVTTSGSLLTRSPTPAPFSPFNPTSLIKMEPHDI
Sequence of ETV1 (P50549 whole entry): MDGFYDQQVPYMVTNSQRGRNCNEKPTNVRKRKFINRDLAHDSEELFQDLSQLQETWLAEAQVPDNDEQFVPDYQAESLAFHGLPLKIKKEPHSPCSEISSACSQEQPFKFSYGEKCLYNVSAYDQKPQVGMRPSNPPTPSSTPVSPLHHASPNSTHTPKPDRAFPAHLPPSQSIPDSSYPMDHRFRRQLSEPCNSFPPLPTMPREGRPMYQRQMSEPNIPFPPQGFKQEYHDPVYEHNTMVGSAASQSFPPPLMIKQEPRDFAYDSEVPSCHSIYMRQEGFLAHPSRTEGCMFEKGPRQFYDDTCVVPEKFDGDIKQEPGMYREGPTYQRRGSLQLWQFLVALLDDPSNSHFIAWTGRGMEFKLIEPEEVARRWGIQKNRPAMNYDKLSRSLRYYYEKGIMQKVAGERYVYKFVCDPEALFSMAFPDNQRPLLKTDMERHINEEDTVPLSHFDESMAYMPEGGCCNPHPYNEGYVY

In the case of TCCTCC, the binding signal (FEV) is reported as 1.55 fold enrichment (6-mer frequency, TF over GST control), the binding signal (ETV5) is reported as 1.59 fold enrichment (6-mer frequency, TF over GST control) and the binding signal (HSF1) is reported as 1.27 fold enrichment (6-mer frequency, TF over GST control). For the same sequence, the binding signal (SPIC) was 1.57 fold enrichment (6-mer frequency, TF over GST control), the binding signal (ELF4) was 1.62 fold enrichment (6-mer frequency, TF over GST control) and the binding signal (ELK4) was 1.48 fold enrichment (6-mer frequency, TF over GST control). The binding signal (ETV2) was 1.86 fold enrichment (6-mer frequency, TF over GST control), the binding signal (ELF3) was 1.22 fold enrichment (6-mer frequency, TF over GST control) and the binding signal (CRX) was 1.4 fold enrichment (6-mer frequency, TF over GST control). For the same sequence, the binding signal (ETV1) was 1.53 fold enrichment (6-mer frequency, TF over GST control), the binding signal (ERF) was 1.46 fold enrichment (6-mer frequency, TF over GST control) and the binding signal (ETV3L) was 1.55 fold enrichment (6-mer frequency, TF over GST control). For the same sequence, the binding signal (ETS2) was 1.51 fold enrichment (6-mer frequency, TF over GST control), the binding signal (SPDEF) was 1.61 fold enrichment (6-mer frequency, TF over GST control) and the binding signal (ETV7) was 1.44 fold enrichment (6-mer frequency, TF over GST control). For the same sequence, the binding signal (ELF5) was 2.04 fold enrichment (6-mer frequency, TF over GST control), the binding signal (ETV3) was 1.55 fold enrichment (6-mer frequency, TF over GST control) and the binding signal (ETV6) was 1.51 fold enrichment (6-mer frequency, TF over GST control).
